Experimental findings from PubChem BioAssay (NCI) are described below.

About 83,000 compounds went through this panel and 20% of them were active in at least one assay; those are over-represented in the sample as a whole.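 For each line, cells grew in 96-well plates with the test compound present at a single concentration for 48 hours.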 A number with no mark means an inactive call. The source made the active and inactive calls. How the source made its calls: active means growth percent below 10; inactive means the rest.

Test systems include NCI-H23 lung; NCI-H226 lung; NCI-H322M lung; NCI-H460 lung; HOP-92 NSCLC; NCI-H522 lung; A549/ATCC NSCLC; 786-0 renal; COLO 205 colon; DU-145 prostate; K-562 leukemia; MALME-3M melanoma; MDA-MB-231 breast; RXF 393 renal; SF-268 CNS; SF-295 CNS; SF-539 CNS; UACC-257 melanoma; M14 melanoma; HOP-62 NSCLC.
Holding throughout (assay): NCI-60 one-dose screen, 48 h (100 = growth as untreated, 0 = no growth, -100 = all killed)
Holding throughout (details): 10 µM unless noted

With `O=S(=O)(Nc1cc(Sc2nc3ccccc3s2)c(O)c2ccccc12)c1ccc2ccccc2c1`, the growth was 76.3% in the experiment with NCI-H23 lung; 94.1% in the experiment on NCI-H226 lung; 94.9% in the experiment on NCI-H322M lung; 99.7% in the experiment on NCI-H460 lung; 109% in the experiment with HOP-92 NSCLC; 83% in the experiment on NCI-H522 lung. Also, the growth in the experiment with A549/ATCC NSCLC is 99.9%; in the experiment on 786-0 renal, 111%; with COLO 205 colon it was 101%; in the experiment on DU-145 prostate it was 101%; with K-562 leukemia it was -35.7% (active); in the experiment on MALME-3M melanoma, 102%. Besides, the growth was 71.1% in the experiment with MDA-MB-231 breast; 104% in the experiment on RXF 393 renal; 95.4% in the experiment with SF-268 CNS; 87.7% with SF-295 CNS; 106% in the experiment on SF-539 CNS; 99.8% in the experiment on UACC-257 melanoma. In addition, in the experiment with M14 melanoma, the growth was 109%.
Take `CCn1cc(Cc2cc(C(=O)Nc3cc4cc(OC)c(OC)cc4c(C)n3)ccc2Cl)cn1`: the growth with NCI-H23 lung was 52%; with NCI-H226 lung it was 30.8%; with NCI-H322M lung it was 102%; in the experiment on NCI-H460 lung, 76.3%; with HOP-92 NSCLC, 47.1%; with NCI-H522 lung it was 17.6%. Also, the growth with A549/ATCC NSCLC is 38.9%; with 786-0 renal it was 51.7%; in the experiment with COLO 205 colon it was 46.4%; in the experiment with DU-145 prostate it was 55.3%; in the experiment on K-562 leukemia, 34.4%; in the experiment on MALME-3M melanoma it was 63.4%. The growth in the experiment with MDA-MB-231 breast is 36.3%; in the experiment with RXF 393 renal, 73.2%; in the experiment on SF-268 CNS, 49.3%; in the experiment on SF-295 CNS, 39.7%; in the experiment with SF-539 CNS, 8.23% (active); with UACC-257 melanoma, 40.9%. Besides, the growth with M14 melanoma was 32.6%.
Take `CC1(C)CC(=O)C2=C(C1)C(c1ccc(Cl)cc1)n1ncc(C#N)c1N2` (configuration not stated): the growth in the experiment on NCI-H23 lung was 99.6%; in the experiment on NCI-H226 lung it was 94.8%; in the experiment with NCI-H322M lung, 90.9%; in the experiment on NCI-H460 lung it was 106%; with HOP-92 NSCLC, 99.3%; in the experiment on NCI-H522 lung it was 85.7%. The growth in the experiment on A549/ATCC NSCLC was 101%; in the experiment with 786-0 renal, 98.9%; with COLO 205 colon it was 109%; in the experiment with DU-145 prostate, 108%; in the experiment on K-562 leukemia it was 106%; in the experiment with MALME-3M melanoma it was 102%. In addition, the growth in the experiment with MDA-MB-231 breast was 93.6%; with RXF 393 renal it was 107%; in the experiment with SF-268 CNS, 103%; with SF-295 CNS, 101%; in the experiment on SF-539 CNS, 87.6%; in the experiment with UACC-257 melanoma, 101%. In addition, the growth in the experiment on M14 melanoma is 108%.
Consider `Nc1cc(Br)cc2c1[nH]c(=O)c1ccccc12`, for which the growth in the experiment on NCI-H23 lung is 83.4%; in the experiment on NCI-H226 lung it was 91.9%; in the experiment on NCI-H322M lung, 109%; in the experiment on NCI-H460 lung it was 93.4%; in the experiment with HOP-92 NSCLC, 77.6%; with NCI-H522 lung, 98.1%. The growth was 91.7% with A549/ATCC NSCLC; 101% in the experiment on 786-0 renal; 106% in the experiment with COLO 205 colon; 106% with DU-145 prostate; 92.5% in the experiment with K-562 leukemia; 124% in the experiment with MALME-3M melanoma. Besides, the growth in the experiment with MDA-MB-231 breast was 102%; with RXF 393 renal, 103%; in the experiment on SF-268 CNS, 106%; with SF-295 CNS, 108%; with SF-539 CNS, 112%; in the experiment with UACC-257 melanoma, 94.7%. Further, the growth in the experiment with M14 melanoma is 114%.
Take `O=C1/C(=C/c2ccccn2)SC(=S)N1N1CCOCC1`: the growth is 96.7% with NCI-H23 lung; 95.1% with NCI-H226 lung; 97.5% in the experiment on NCI-H322M lung; 104% in the experiment on NCI-H460 lung; 84.8% in the experiment with HOP-92 NSCLC; 86.8% in the experiment with NCI-H522 lung. Moreover, the growth with A549/ATCC NSCLC was 103%; in the experiment on 786-0 renal, 103%; in the experiment on COLO 205 colon, 103%; in the experiment with DU-145 prostate it was 104%; in the experiment with K-562 leukemia, 103%; in the experiment on MALME-3M melanoma, 92.2%. The growth in the experiment with MDA-MB-231 breast was 92%; with RXF 393 renal it was 92.5%; in the experiment with SF-268 CNS, 99%; with SF-295 CNS it was 95.8%; in the experiment on SF-539 CNS, 105%; with UACC-257 melanoma, 91.8%. In addition, in the experiment with M14 melanoma, the growth is 100%.
On to `CCN1C(=O)N(CC)C2C1NN=c1s/c(=C\c3ccc(OC)cc3)c(=O)n12` (configuration not stated), for which the growth in the experiment with NCI-H23 lung was 32.2%; in the experiment on NCI-H226 lung, 60.5%; with NCI-H322M lung it was 45.9%; with NCI-H460 lung, 4.22% (active); in the experiment on HOP-92 NSCLC it was 33%; with NCI-H522 lung, -9.26% (active). The growth in the experiment with A549/ATCC NSCLC is 10%; in the experiment with 786-0 renal, 20.8%; with COLO 205 colon it was -7.08% (active); in the experiment with DU-145 prostate, 6.18% (active); in the experiment with K-562 leukemia, 8.38% (active); with MALME-3M melanoma it was 40.2%. Further, the growth is 16.3% with MDA-MB-231 breast; 33.9% with RXF 393 renal; 49.4% with SF-268 CNS; 13.2% in the experiment on SF-295 CNS; -21.4% (active) with SF-539 CNS; 56.3% with UACC-257 melanoma. The growth in the experiment with M14 melanoma is 6.11% (active).
Take `CS(=O)(=O)c1ccc(-c2nc3ccccc3n2CC(=O)N/N=C/c2ccccc2)cc1`: the growth was 94.2% in the experiment with NCI-H23 lung; 98.8% in the experiment on NCI-H226 lung; 89% in the experiment on HOP-62 NSCLC; 107% with NCI-H460 lung; 96.3% in the experiment on HOP-92 NSCLC; 79.1% in the experiment with NCI-H522 lung. Moreover, the growth with A549/ATCC NSCLC is 97.2%; with 786-0 renal, 97.1%; in the experiment with COLO 205 colon it was 104%; with DU-145 prostate, 111%; with K-562 leukemia, 92.3%; with MALME-3M melanoma, 82.4%. Also, the growth in the experiment on MDA-MB-231 breast was 97.6%; in the experiment on RXF 393 renal, 116%; in the experiment with SF-268 CNS, 97.5%; in the experiment with SF-295 CNS, 94.2%; in the experiment on SF-539 CNS, 97.5%; with UACC-257 melanoma, 98.8%. In the experiment with M14 melanoma, the growth is 90.4%.
Turning to `Cc1nc([P+](c2ccccc2)(c2ccccc2)c2ccccc2)c(N2CCCCC2)o1`, the growth in the experiment with NCI-H23 lung is 17.1%; with NCI-H226 lung, 53.9%; with HOP-62 NSCLC, 30.3%; with NCI-H460 lung, 12.7%; in the experiment with HOP-92 NSCLC, 16.7%; in the experiment with NCI-H522 lung, 28.8%. Moreover, the growth in the experiment on A549/ATCC NSCLC is 32.8%; with 786-0 renal, 60.3%; in the experiment with COLO 205 colon it was -45.3% (active); in the experiment on DU-145 prostate, 30.2%; with K-562 leukemia it was 15.8%; in the experiment on MALME-3M melanoma, 53.7%. In addition, the growth with MDA-MB-231 breast is 43.5%; with RXF 393 renal it was 67%; in the experiment with SF-268 CNS, 26%; with SF-295 CNS it was 32.7%; in the experiment on SF-539 CNS, 46.6%; with UACC-257 melanoma, 8.05% (active). Also, the growth in the experiment with M14 melanoma was 37%.
